CYP2C19 inh: human CYP2C19 inhibition; P33261; CYP2C19 Supersomes, luciferin-H EGE luminescence, 30 min; inhibition, % at 5 µM; 21% of 96,000 active; AID 778;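 active = CYP2C19 inhibition above a set limit at 5 µM in the primary screen, cut at about 50% in these data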
Target sequence (P33261 whole entry, looked up): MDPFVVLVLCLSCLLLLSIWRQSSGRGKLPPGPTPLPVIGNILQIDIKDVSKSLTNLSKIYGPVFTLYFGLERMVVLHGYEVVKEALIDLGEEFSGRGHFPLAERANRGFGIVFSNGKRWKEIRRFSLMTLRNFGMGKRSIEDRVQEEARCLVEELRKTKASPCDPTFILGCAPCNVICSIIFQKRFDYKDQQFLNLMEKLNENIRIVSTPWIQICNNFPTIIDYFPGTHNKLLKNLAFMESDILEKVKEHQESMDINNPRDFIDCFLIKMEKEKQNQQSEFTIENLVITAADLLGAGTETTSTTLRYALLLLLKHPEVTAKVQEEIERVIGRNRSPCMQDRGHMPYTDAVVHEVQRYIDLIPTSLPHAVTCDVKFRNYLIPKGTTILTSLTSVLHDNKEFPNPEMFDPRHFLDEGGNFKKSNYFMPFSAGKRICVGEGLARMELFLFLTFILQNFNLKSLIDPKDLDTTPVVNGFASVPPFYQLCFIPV
CYP2C9 activ: activators of human CYP2C9; P11712; recombinant CYP2C9, luciferin-H conversion, luminescence; hits give high values; factor 1 = untreated enzyme, 0 = blocked; activation factor at 5 µM; 1.4% of 96,000 active; AID 1024;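 active = activation factor of 2 or more for CYP2C9 at a 5 µM dose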
PLK1 inh: blocks human PLK1 kinase activity; P53350; recombinant PLK1 kinase, TR-FRET peptide phosphorylation; inhibition, % at 10 µM; 0.53% of 97,000 active; AID 619;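 active = inhibition of 50% or more in the single-concentration screen; inactive = inhibition below 50%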
CYP2C19 act: increases human CYP2C19 enzyme activity; P33261; recombinant CYP2C19, luciferin-H EGE luminescence; hits give high values; 0 = fully inhibited enzyme, 1 = untreated enzyme; activation factor at 5 µM; 96,000 tested, under 10 active; AID 1025;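 active = activation factor of at least 2 at 5 µM in the primary screen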
PLK1 PBD inh: Plk1 (human) PBD binding inhibition | Plk1 PBD phosphopeptide binding, fluorescence polarization | inhibition, %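 (tested at about 20 µM)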 | 0.13% of 97,000 active; in the data active = inhibition above about 34%, passing the limit was not always enough
CYP2C9 inhib: human CYP2C9 inhibition; P11712; CYP2C9 Supersomes, luciferin-H conversion, luminescence; inhibition, % at 5 µM; 20% of 96,000 active; AID 777;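 active = blocking of liver enzyme CYP2C9 beyond about 50% at 5 µM, limit read from the data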
Large screens that a line does not name were inactive. Only some compounds are listed: those with a hit (about 28% of all), similar ones and a draw of the others.

CCC(Sc1nc2ccccc2c(=O)n1CCN1CCOCC1)C(=O)NCc1cccnc1 (centres undefined)	CYP2C9 inhib 78
Cc1cc(/C=C(\C#N)C(=O)NCc2cccs2)c(C)n1-c1ccccc1F	none
N#CC(c1ccc(Cl)nn1)c1ccc(Cl)cc1Cl (centres undefined)	CYP2C19 inh 96
O=C(Nc1ccc2c(c1)OCCO2)c1cccnc1	none (no result: PLK1 inh, PLK1 PBD inh)
COc1ccccc1N(C(=O)c1snc(C(N)=O)c1N)C(C(=O)NC1CCCC1)c1ccco1 (centres undefined)	CYP2C19 inh 62
Cc1noc(C)c1C(=O)N1CCN(Cc2ccccc2)CC1	CYP2C19 inh 91
Cc1[nH]nc2c1C1(CCN(C(=O)OCc3ccccc3)CC1)C(C#N)=C(N)O2	CYP2C19 inh 68 (no result: PLK1 inh, PLK1 PBD inh)
Cc1nn(CC(=O)Nc2cccnc2N2CCOCC2)c(=O)c2ccccc12	none (no result: PLK1 inh, PLK1 PBD inh)
CSc1nc(C)c(C(=O)Nc2ccccc2)c(C)c1C#N	CYP2C19 inh 73
O=C(NC1=NCCS1)c1cccs1	none
CCOC(=O)c1nc2sc(C)c(C)c2c(=O)[nH]1	none
COc1cc2c(cc1OC)C(C(=O)Nc1ccc3c(c1)OCCO3)C(c1cccnc1)N(C)C2=O (centres undefined)	CYP2C9 inhib 54.1
CCc1nc(SCC(=O)NCCc2ccc(OC)c(OC)c2)c2c(=O)n(C)c(=O)n(C)c2n1	none
CC(C)N(C(=O)CSc1nnc(-c2cc3ccccc3cc2O)n1Cc1ccco1)C(C)C	CYP2C9 inhib 62
COc1cc(NC(=O)C2CCCCC2)c(OC)cc1NC(=O)CCC(=O)NCc1ccco1	none
CC1CCc2nn(CC(=O)NCc3ccc(F)cc3)cc2C1 (centres undefined)	CYP2C19 inh 89.7
COc1ccccc1-c1cn(S(=O)(=O)c2ccc(C)cc2)nc1N	CYP2C9 inhib 56.2
CC(C)NC(=O)CSc1nnc(-c2ccco2)n1N	none
C=CCN(CC=C)Cc1c(C)[nH]c2ccc(C(=O)OCC)cc2c1=O	none
Cc1cccc(Cn2c(SCC(=O)Nc3ccccc3)nc3c2c(=O)[nH]c(=O)n3C)c1	CYP2C19 inh 69.6
O=[N+]([O-])c1ccc(Cl)c(C2Nc3cccc4cccc(c34)N2)c1	none
Cc1n[nH]c(C)c1S(=O)(=O)N1CCCC(C(=O)Nc2nccs2)C1 (centres undefined)	CYP2C19 inh 61.0, CYP2C9 inhib 73.4
COc1ccc(C2C(C#N)=C(C)NC3=C2C(=O)c2ccccc23)cc1 (centres undefined)	none
CCC(C)NC(=O)CN(c1ccc2c(c1)OCO2)S(=O)(=O)c1c(C)n[nH]c1C (centres undefined)	CYP2C19 inh 76.0, CYP2C9 inhib 51.5
CC(C)C(NS(=O)(=O)c1cccc2nsnc12)C(=O)NCc1ccc2c(c1)OCO2 (centres undefined)	CYP2C9 inhib 59
COc1cccc(C(=O)CN(C(=O)c2ccc(Cl)c(Cl)c2)N2C(=O)C3CCCCC3C2=O)c1 (centres undefined)	none
COc1ccc2cc3cc(C(=O)Nc4ccccc4N4CCN(C)CC4)oc3nc2c1	CYP2C19 inh 61.2
CCCCC(=O)c1ccc(O)cc1	CYP2C9 activ 2.2
Cc1ccc(NC(=O)N/C=C/c2ccco2)c(C)c1	CYP2C19 inh 76, CYP2C9 inhib 61
COCCNC(=O)C(c1ccc(C)o1)N(Cc1ccco1)C(=O)c1snc(C(N)=O)c1N (centres undefined)	none (no result: CYP2C19 inh, CYP2C9 activ, CYP2C19 act, CYP2C9 inhib)
CC1(C)CC(=O)c2cnc(N3CCc4ccccc4C3)nc2C1	none
CCOC(=O)COc1ccc(S(=O)(=O)N2CCc3ccccc3C2)cc1	CYP2C19 inh 55.9
Cc1nn(C(=O)c2ccco2)c(C)c1Sc1ccccc1	none
CCCCOc1ccc(S(=O)(=O)Nc2cccnc2)cc1	CYP2C19 inh 61, CYP2C9 inhib 89
COc1ccc(CNC(=O)Nc2cccc(C)c2)cc1	none
CCCCn1cc(SCC(=O)O)c2ccccc21	none
COc1ccc(CN2C(=O)c3ccccc3C2C(=O)NCc2cccnc2)c(OC)c1 (centres undefined)	none
COc1ccc(-n2nnnc2SCC#CCO)cc1	CYP2C19 inh 89.6
COc1ccc(S(=O)(=O)N2Cc3ccccc3CC2C(=O)O)cc1 (centres undefined)	none
CN(Cc1ccccc1)c1oc(-c2ccco2)nc1C#N	CYP2C19 inh 59, CYP2C9 inhib 62
COc1ccc(OC)c(C(=O)N2CCC(C(=O)c3ccc(F)cc3)CC2)c1	none (no result: CYP2C19 inh, CYP2C9 activ, CYP2C19 act, CYP2C9 inhib)
Cc1ccc(C)c(NC(=O)CSc2nnc(-c3ccncc3)n2N)c1	CYP2C19 inh 60, CYP2C9 inhib 92
CCC(=O)Nc1ccc(C(=O)c2ccccc2)cc1	CYP2C9 activ 2
CCn1nc(C(=O)N2CCN(Cc3ccc4c(c3)OCO4)CC2)c2ccccc2c1=O	CYP2C9 inhib 61
O=C(c1ccco1)N1CCN(C(c2ccccc2Cl)c2nnnn2Cc2cccs2)CC1 (centres undefined)	CYP2C19 inh 89.0, CYP2C9 inhib 92.1
CN(CC(=O)Nc1ccccc1Br)Cc1nc2ccccc2c(=O)[nH]1	CYP2C19 inh 83, CYP2C9 inhib 81
CC(C)CC(=O)N1CCN(Cc2ccc3c(c2)OCO3)CC1	none
O=C(CCCCCn1c(=S)[nH]c2cc3c(cc2c1=O)OCO3)N1CCN(Cc2ccccc2)CC1	CYP2C9 inhib 70
O=C1NC(=S)SC1=C1CCCCCC1	none
O=C(NCc1ccc2c(c1)OCO2)c1nn2cccnc2c1Cl	none
CSc1ccc(S(=O)(=O)NCCOc2ccccc2C)cc1	CYP2C19 inh 63
COc1ccc(C(=O)CSc2nnc(CNC(=O)c3ccc(OC)cc3)n2C)cc1	none
O=C(CN1C(=O)C2C3C=CC(C3)C2C1=O)NCc1ccc2c(c1)OCO2 (centres undefined)	none
COc1ccc(N2CCN(S(=O)(=O)c3ccc(C(=O)NCc4ccco4)cc3)CC2)cc1	none (no result: CYP2C19 inh, CYP2C9 activ, CYP2C19 act, CYP2C9 inhib)
CCN(CC(=O)NC(=O)NC1CCCCC1)Cc1nc2ccccc2c(=O)[nH]1	none
O=S(=O)(NC1c2cccc3cccc(c23)C1N1CCNCC1)c1ccccc1 (centres undefined)	CYP2C19 inh 55.8
CCCCn1c(SCC(=O)Nc2nnc(C)s2)nnc1-c1ccoc1C	CYP2C9 inhib 81
COCC(C)NC(=O)C1CC(c2cccc(Br)c2)=NO1 (centres undefined)	CYP2C9 activ 2.1
CCS(=O)(=O)NCC(c1cccnc1)N1CCN(c2ccccc2OC)CC1 (centres undefined)	none (no result: PLK1 inh, PLK1 PBD inh)
Cc1cn(Cc2ccccc2)c(=O)[nH]c1=O	none
COc1ccc(-c2c(-c3ccc(O)cc3O)n[nH]c2C)cc1OC	CYP2C19 inh 100, CYP2C9 inhib 92
COc1nc(NCC(C)C)nc(Oc2ccc(=O)n(-c3ccccc3)n2)n1	none

Screens deposited in PubChem by several laboratories.
